Data from PubChem BioAssay AID1159580 (chemical genetic matrix, 2015).
Out of some 5,500 compounds screened, about 2,000 (36%) were called active. Inconclusive results (about 18%) are left out. Rule as the data show it: active = normalized growth mostly below about 0.91 (no sharp cut-off); inconclusive = no clear call, values can overlap the other calls; inactive = mostly above about 0.92. The list shows a part of the results.

Test: chemical genetic growth profiling, strain panel (AID 1159580);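 also: tested at 20 µM; growth read once vehicle control cultures reached saturation at 30 °C; 1 = growth at the plate median or of vehicle wells; lower values mean less growth of the strain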
Settings: S. cerevisiae deletion strains, growth OD
[1] = locus YAR019C, strain CDC15, stronger effect = lower value
[2] = locus YBL105C, strain PKC1, stronger effect = lower value
[3] = locus YBR135W, strain CKS1, stronger effect = lower value
[4] = locus YBR136W, strain MEC1, stronger effect = lower value
[5] = locus YBR160W, strain CDC28, stronger effect = lower value
[6] = locus YDL017W, strain CDC7, stronger effect = lower value
[7] = locus YDL028C, strain MPS1, stronger effect = lower value
[8] = locus YDL101C, strain DUN1, stronger effect = lower value
[9] = locus YDL108W, strain KIN28, stronger effect = lower value
[10] = locus YDL132W, strain cdc53, stronger effect = lower value
[11] = locus YDL214C, strain PRR2, stronger effect = lower value
[12] = locus YDR052C, strain DBF4, stronger effect = lower value
[13] = locus YDR226W, strain ADK1, stronger effect = lower value
[14] = locus YDR477W, strain SNF1, stronger effect = lower value
[15] = locus YER123W, strain YCK3, stronger effect = lower value
[16] = locus YER133W, strain GLC7, stronger effect = lower value
[17] = locus YFL009W, strain cdc4, stronger effect = lower value
[18] = locus YFL029C, strain CAK1, stronger effect = lower value
[19] = locus YFR003C, strain YPI1, stronger effect = lower value
[20] = locus YFR019W, strain FAB1, stronger effect = lower value
[21] = locus YFR028C, strain CDC14, stronger effect = lower value
[22] = locus YGR040W, strain KSS1, stronger effect = lower value
[23] = locus YGR052W, strain FMP48, stronger effect = lower value
[24] = locus YGR092W, strain DBF2, stronger effect = lower value
[25] = locus YHR030C, strain SLT2, stronger effect = lower value
[26] = locus YHR079C, strain IRE1, stronger effect = lower value
[27] = locus YHR082C, strain KSP1, stronger effect = lower value
[28] = locus YHR205W, strain SCH9, stronger effect = lower value
[29] = locus YIL147C, strain SLN1, stronger effect = lower value
[30] = locus YJL095W, strain BCK1, stronger effect = lower value
[31] = locus YJL157C, strain FAR1, stronger effect = lower value
[32] = locus YJR016C, strain ILV3, stronger effect = lower value
[33] = locus YJR066W, strain TOR1 (second series), stronger effect = lower value
[34] = locus YJR066W, strain TOR1, stronger effect = lower value
[35] = locus YKL048C, strain ELM1, stronger effect = lower value
[36] = locus YKL067W, strain YNK1, stronger effect = lower value
[37] = locus YKL101W, strain HSL1, stronger effect = lower value
[38] = locus YKL193C, strain SDS22, stronger effect = lower value
[39] = locus YKL203C, strain TOR2, stronger effect = lower value
[40] = locus YLR113W, strain HOG1, stronger effect = lower value
[41] = locus YLR133W, strain CKI1, stronger effect = lower value
[42] = locus YLR403W, strain SFP1, stronger effect = lower value
[43] = locus YML070W, strain DAK1, stronger effect = lower value
[44] = locus YMR001C, strain CDC5, stronger effect = lower value
[45] = locus YMR205C, strain PFK2 (second series), stronger effect = lower value
[46] = locus YMR277W, strain FCP1, stronger effect = lower value
[47] = locus YNL006W, strain LST8, stronger effect = lower value
[48] = locus YNL020C, strain ARK1, stronger effect = lower value
[49] = locus YNL161W, strain CBK1, stronger effect = lower value
[50] = locus YNL183C, strain NPR1, stronger effect = lower value
[51] = locus YNL207W, strain RIO2, stronger effect = lower value
[52] = locus YNL222W, strain SSU72, stronger effect = lower value
[53] = locus YNL307C, strain MCK1 (second series), stronger effect = lower value
[54] = locus YOL078W, strain AVO1, stronger effect = lower value
[55] = locus YOL136C, strain PFK27, stronger effect = lower value
[56] = locus YOR061W, strain CKA2, stronger effect = lower value
[57] = locus YOR119C, strain RIO1, stronger effect = lower value
[58] = locus YOR231W, strain MKK1, stronger effect = lower value
[59] = locus YOR329C, strain SCD5, stronger effect = lower value
[60] = locus YPL031C, strain PHO85, stronger effect = lower value
[61] = locus YPL153C, strain RAD53, stronger effect = lower value
[62] = locus YPL204W, strain HRR25, stronger effect = lower value
[63] = locus YPL209C, strain IPL1, stronger effect = lower value
[64] = locus YPL256C, strain CLN2, stronger effect = lower value
[65] = locus YPR025C, strain CCL1, stronger effect = lower value
[66] = locus YPR111W, strain DBF20, stronger effect = lower value
[67] = strain NNK1, stronger effect = lower value
[68] = strain TSCII, stronger effect = lower value

Measured: normalized growth

Cc1ccc2nc3c(nc2c1)-c1ccccc1C3=O
inactive: [1] 0.916 | [2] 0.925 | [3] 0.929 | [4] 0.93 | [5] 0.931 | [6] 0.926 | [7] 0.937 | [9] 0.938 | [10] 0.932 | [13] 0.958 | [17] 0.925 | [18] 0.9 | [19] 0.927 | [21] 0.922 | [29] 0.935 | [32] 0.935 | [38] 0.919 | [44] 0.908 | [46] 0.922 | [47] 0.929 | [49] 0.903 | [51] 0.909 | [52] 0.923 | [54] 0.903 | [59] 0.92 | [63] 0.92 | [65] 0.929 | [66] 0.886
active: [8] 0.716 | [11] 0.247 | [12] 0.861 | [14] 0.279 | [15] 0.217 | [16] 0.339 | [20] 0.281 | [22] 0.3 | [23] 0.255 | [24] 0.15 | [25] 0.208 | [26] 0.209 | [27] 0.261 | [28] 0.391 | [30] 0.227 | [31] 0.21 | [33] 0.259 | [34] 0.225 | [35] 0.309 | [36] 0.235 | [37] 0.264 | [39] 0.275 | [40] 0.288 | [41] 0.224 | [42] 0.181 | [43] 0.243 | [45] 0.261 | [48] 0.196 | [50] 0.259 | [53] 0.199 | [55] 0.226 | [56] 0.205 | [57] 0.29 | [58] 0.246 | [60] 0.278 | [61] 0.265 | [62] 0.263 | [64] 0.277 | [67] 0.8 | [68] 0.874

COc1ccc(OC)c2nc3c(nc12)C(=O)c1ccccc1-3
inactive: [1] 0.97 | [2] 0.969 | [3] 0.974 | [4] 0.974 | [5] 0.974 | [6] 0.968 | [7] 0.984 | [8] 0.953 | [9] 0.972 | [10] 0.972 | [11] 0.997 | [12] 0.971 | locus YDR054C, strain cdc34, stronger effect = lower value 0.957 | [13] 0.979 | [14] 0.971 | [15] 0.942 | [16] 0.988 | [17] 0.978 | [18] 0.969 | [19] 0.974 | [20] 0.974 | [21] 0.981 | [22] 0.973 | [23] 1 | [24] 0.837 | [25] 0.914 | [26] 0.863 | [27] 1.05 | [28] 0.965 | [29] 0.979 | [30] 0.91 | locus YJL128C, strain PBS2, stronger effect = lower value 0.956 | [31] 0.958 | [32] 0.977 | [33] 0.947 | [34] 1 | [35] 0.953 | [36] 0.989 | [37] 0.985 | [38] 0.975 | [39] 1 | [40] 0.899 | [41] 0.967 | [42] 0.932 | [43] 0.979 | [44] 0.971 | [45] 0.996 | [46] 0.976 | [47] 0.973 | [48] 0.94 | [49] 0.958 | [50] 0.99 | [51] 0.971 | [52] 0.974 | [53] 0.945 | [54] 0.975 | [55] 0.958 | [56] 0.938 | [57] 1.05 | [58] 0.902 | [59] 0.966 | [60] 0.935 | [61] 0.929 | [62] 0.94 | [63] 0.96 | [64] 0.902 | [65] 0.979 | locus YPR106W, strain ISR1, stronger effect = lower value 0.98 | [66] 0.968 | [67] 0.98 | [68] 0.968
